# Data as given in PubChem BioAssay AID1063 (University of Pittsburgh Molecular Library Screening Center, 2008).
# Out of some 200,000 compounds screened, about 18,000 (9%) were called active. Only a selection was taken, and actives are over-represented in it overall. Unmarked numbers belong to inactive results. Cut-off read from the data, not from the text of the source: active = inhibition above about 50%; inactive = the rest.
# Assay: Leishmania major promastigote growth inhibition, primary screen (AID 1063);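 note: promastigotes grown with compound for 44 hours at 28 °C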
# Conditions: Leishmania major promastigotes, resazurin fluorescence viability; at 10 µM; hits give high values
row,Structure (SMILES),inhibition
1,CC(=O)Nc1ccc(NC(=S)NC(=O)/C=C/c2ccccc2)cc1,-1.29%
2,Cc1ccc(OCC(=O)NC(C)c2ccccc2)c([N+](=O)[O-])n1 (stereo not drawn),11.1%
3,S=C(NCC1CCCO1)N1CCN(c2ccc(Cl)c(Cl)c2)CC1 (stereo not drawn),17.8%
4,NC(=O)N1CCc2ccccc21,-6.03%
5,Cc1cc(C)cc(OCC(=O)Nc2ccc(S(=O)(=O)Nc3ccccn3)cc2)c1,7.3%
6,CCOC(=O)CN(C)Cc1c[nH]c2ccccc12,-1.3%
7,O=C(CCC1CCCN(Cc2ccc(O)c(Cl)c2)C1)NCc1ccccc1F (stereo not drawn),45.2%
8,Cc1ccccc1C(=O)Nc1ccc(N2CCCCCC2)cc1,89.4% (active)
9,Cc1ccc(NC(=O)c2csc3c2CCCC3)cc1,12.4%
10,CCCCC(=O)Nc1ccc2c(c1)OCCO2,1.71%
11,Nc1nnc(SCn2nnc3ccccc3c2=O)s1,-7.44%
12,CC(C)CN1CCNC(=O)C1CC(=O)N(C)CC1CCOCC1 (stereo not drawn),9.06%
13,COCCN(CCOC)S(=O)(=O)c1ccc(/C(O)=C(\C#N)c2nc3ccccc3[nH]2)cc1,1.17%
14,O=C(Nc1ccc(CSc2ccccc2)cc1)c1ccc(CN2CCOCC2)cc1,95.2% (active)
15,OC(COCCC12CC3CC(CC(C3)C1)C2)CN1CCCCC1 (stereo not drawn),92.4% (active)
16,Cn1c(N)c(C(=O)COC(=O)/C=C/c2ccc(OC(F)F)cc2)c(=O)n(C)c1=O,-9.55%
17,O=C(CN(CC1CCCO1)C(=O)CNS(=O)(=O)c1ccc(F)cc1)NCc1ccco1 (stereo not drawn),-10%
18,CCn1c(-c2cccnc2Cl)nc2cc(C)c(C)cc21,10%
19,CNC(=S)N/N=C/c1cn(Cc2ccc(C)cc2)c2ccccc12,62.8% (active)
20,COc1ccc(O)c(C(=O)c2cnc3onc(C(C)C)c3c2)c1,-0.73%
21,COc1ccc(NC(=O)N2CCC(Cc3ccccc3)CC2)cc1,-0.62%
22,CCc1ccc(Oc2nc([N+](=O)[O-])nn2C)cc1,12.5%
23,O=C1CS(=O)CN1c1ccc(Oc2ccccc2)cc1 (stereo not drawn),-2.75%
24,Nn1c(SCC(=O)Nc2nccs2)nncc1=O,-3.46%
25,N=c1c2c3c(sc2ncn1CCCN1CCOCC1)CCCCC3,90.5% (active)

row,Structure (SMILES),inhibition
1,CC(NC(=O)Nc1ccc2c(c1)OCO2)c1ccncc1 (stereo not drawn),-3.06%
2,O=C(c1ccc(Cl)cc1)c1ccc(OCC(O)CN2CCCCC2)cc1 (stereo not drawn),99.2% (active)
3,O=C(c1cncc(Br)c1)N1CCN(c2ccc([N+](=O)[O-])cc2)CC1,57.2% (active)
4,CCOC(=O)c1sc(NC(=O)C(CC)Sc2nccn2C)nc1C (stereo not drawn),9.41%
5,Cc1ccc2c(C(=O)CN3CCCC3)c(C)[nH]c2c1,8.69%
6,c1ccc(COc2ccccc2CNCc2cccnc2)cc1,75% (active)
7,Fc1ccc(COc2cccc(-c3n[nH]c(=S)o3)c2)cc1,-2.62%
8,Cc1cc(C#N)c(SCC(N)=O)nc1-c1ccc(F)cc1,2.96%
9,CCN(CCCNC(=O)CCn1c(=O)[nH]c2ccsc2c1=O)c1ccccc1,-5.73%
10,COc1ccccc1NC(=O)COC(=O)Cc1ccc(S(=O)(=O)N2CCCCC2)s1,6.48%
11,COc1ccc(N2CCN(C(=O)C3CCN(S(=O)(=O)c4ccc(C)cc4)CC3)CC2)cc1,7.36%
12,Cc1cc(N2CCOCC2)nc2ccc(NC(=S)N3CCN(Cc4ccccc4)CC3)cc12,36.5%
13,Cc1ccc2nc(-c3ccc(SCC(=O)Nc4cc(C)on4)nc3)[nH]c2c1,64.8% (active)
14,COCC(C)n1c(SCc2ccc(C(=O)OC)o2)nc2ccccc2c1=O (stereo not drawn),89% (active)
15,O=C(Nc1cccc(O)c1)c1ccc(C(=O)c2ccccc2)o1,26.7%
16,CCOC(=O)c1c(C)[nH]c(C2=NNC(=NC(C)COC)SC2)c1C (stereo not drawn),8.5%
17,COC(=O)c1ccc(Cc2ccccc2)o1,-4.65%
18,O=C(Nc1ccc2c(c1)CCC2)c1cccc(S(=O)(=O)N2CCN(c3ccc(F)cc3)CC2)c1,24.5%
19,NS(=O)(=O)c1ccc(NC(=O)COC(=O)C2(c3ccc(F)cc3)CCCC2)cc1,70.2% (active)
20,O=S(=O)(/N=C(/Nc1ccccc1)c1ccccc1)c1cccs1,1.04%
21,Cc1cc(C(=O)NNC(=O)CCC2CCCCC2)c(C)o1,-8.93%
22,COc1cc(OC)c(C(=O)N2CCCC2)cc1OC,-1.38%
23,COC(=O)c1ccc(NC(=S)NN2CCOCC2)cc1,-9.83%
24,Cc1ccc(-n2c(C)cc(/C=N\NC(=O)CC(=O)NC(C)C)c2C)cc1,-3.17%
25,COc1ccc(OCCCON2C(=O)c3ccccc3C2=O)cc1,-2.83%

row,Structure (SMILES),inhibition
1,O=C(Nc1nc2ccc([N+](=O)[O-])cc2s1)c1ccc(S(=O)(=O)N2CCCc3ccccc32)cc1,100% (active)
2,COc1ccc([N+](=O)[O-])cc1C1NN=C(c2cccc3ccccc23)S1 (stereo not drawn),-6.23%
3,O=C(Cc1ccc(S(=O)(=O)N2CCCC2)s1)NC1CCCCCC1,93.5% (active)
4,O=C(Nc1cccc(Cl)c1)c1cc([N+](=O)[O-])ccc1N1CCN(CCO)CC1,0.91%
5,Nc1nc(NCCCN2CCOCC2)nc(Nc2ccccc2)c1[N+](=O)[O-],47.8%
6,Cc1ccc(NC(=O)c2cc([N+](=O)[O-])ccc2Cl)c(O)c1,15.1%
7,CCOc1ccc(OCc2cccc(C(=O)N(CC)CC)c2)cc1,0.53%
8,O=C(CSc1nc2ccccc2o1)N1CCN(c2ccc(Cl)cc2)CC1,0.01%
9,c1nnc2c3c4c(sc3ncn12)CCC4,-5.73%
10,COc1ccc(OC)c(S(=O)(=O)Nc2cccc(-c3ccc4nncn4n3)c2)c1,-2.67%
11,CCC(C)(C)NC(=O)CN(Cc1cccs1)C(=O)CNS(=O)(=O)c1ccc(F)cc1,-4.43%
12,OC(COc1ccc(CN2CCSCC2)cc1)CN1CCCCC1 (stereo not drawn),19%
13,O=C(CCNC(=O)Cn1ccc2ccccc2c1=O)NCCC1=CCCCC1,-3.42%
14,O=C1c2ccccc2S(=O)(=O)N1CC(O)Cn1c2ccccc2c2ccccc21 (stereo not drawn),-4.57%
15,O=C(CN1C(=O)c2cccc3cccc(c23)C1=O)N1CCCCC1,89.8% (active)
16,Cc1cc(Cl)ccc1OCCCC(=O)NCc1ccncc1,-0.52%
17,O=C1COc2ccc(C(=O)COC(=O)C3CC(O)CN3S(=O)(=O)c3ccc(Cl)cc3)cc2N1 (stereo not drawn),-7.23%
18,O=C(/C=C/c1ccc(Cl)cc1)Nc1ccc(Br)cn1,0.77%
19,O=C(Cn1nnc(-c2ccccc2)n1)NCc1ccc2c(c1)OCO2,-6.91%
20,COc1cccc(Cn2cnc3c([N+](=O)[O-])c(C)c(C)cc32)c1,12.1%
21,Cc1ccc(-n2c(=O)c(C#N)cc3c(=O)n4ccccc4nc32)cc1C,2.63%
22,COc1cccc(CN(C)CC(=O)Nc2sc3c(c2C#N)CCC3)c1,-4.03%
23,COc1ccc(-c2nnc3ccc(SCc4ccccc4)nn23)cc1,-3.51%
24,Cc1nc(S(=O)(=O)c2ccc(Br)cc2)nc2c1CCC2,-6.99%
25,O=C(C1CCN(C2CCN(Cc3cccc4c3OCO4)CC2)CC1)N1CCOCC1,76.2% (active)

row,Structure (SMILES),inhibition
1,c1ccc2sc(NN=C3CCCC3)nc2c1,57% (active)
2,COc1cc(NC(=O)COc2ccccc2Cl)ccc1NC(=O)C(C)C,1.32%
3,CCS(=O)(=O)C1=NSC2=NC(=O)/C(=C\c3cc(C)n(-c4cccc(OC)c4)c3C)C(=N)N21,-2.58%
4,CC(=O)/C(=N\Nc1ccc(Cl)cc1Cl)Sc1cccc2cccnc12,96.8% (active)
5,O=C(NCc1cccs1)C1CCN(S(=O)(=O)c2ccc(Cl)cc2)CC1,-6.16%
6,Cc1cccc(N2CCN(c3ccc(NC(=O)/C=C\C(=O)O)cc3)CC2)c1,-2.44%
7,COc1ccccc1OCCNc1cc(N2CCOCC2)ccc1[N+](=O)[O-],2.32%
8,CC(C)(C)n1nnnc1C(c1ccc(F)cc1)N1CCN(Cc2ccc3c(c2)OCO3)CC1 (stereo not drawn),48.1%
9,CCCNC(=O)c1c(Cl)cnn1-c1ccc(C)cc1,6.12%
10,CCOc1ccc(C(O)Cn2c(=N)n(CCN3CCCCC3)c3ccccc32)cc1 (stereo not drawn),80.6% (active)
11,Cc1ccc(Cn2c(NC(=O)c3ccco3)nc3ccccc32)cc1,9.07%
12,COc1ccc(CCNC(=O)CCCCn2c(=O)[nH]c3ccccc3c2=O)cc1OC,1.29%
13,CC(NC(=O)COC(=O)c1ccc2c(c1)OCO2)c1ccccc1 (stereo not drawn),-3.45%
14,NS(=O)(=O)c1cccc(NC(=O)COC(=O)/C=C/c2ccco2)c1,-5.99%
15,CCC(=O)/C=C1\Sc2ccccc2N1CC,3.43%
16,CCCCN(C(=O)/C=C/c1ccco1)c1c(N)n(CC(C)C)c(=O)[nH]c1=O,-4.4%
17,CCCCn1c(N)c(N(CC)C(=O)/C=C/c2ccco2)c(=O)[nH]c1=O,-4.32%
18,CCOc1ccccc1/C=N/NC(=O)CNC(=O)COc1ccccc1,-1.93%
19,COc1ccc(F)c(-c2nc(CN3CCC(c4ccccc4)CC3)c(C)o2)c1,48.2%
20,O=S(=O)(c1ccc(OCC(O)CN2CCN(c3ccccc3Cl)CC2)cc1)N1CCOCC1 (stereo not drawn),68.2% (active)
21,C/C(N)=C(/C#N)C(=O)COC(=O)c1cc(-c2ccc(C)cc2)nc2ccccc12,18.1%
22,CC(C)Cn1c(N)c(C(=O)NCc2cccs2)c2nc3ccccc3nc21,40.8%
23,Cc1cc(C)cc(C(=O)NCC(=O)OCC(=O)N2CCCCC2)c1,-9.27%
